# Screening data from PubChem BioAssay.
# Compounds with a hit are over-represented: about 9.4% of the library has one in this group of screens.
# SMN2 splice enh: enhancers of SMN2 splice variant expression; HEK293 SMN2-luciferase splicing reporter, luminescence, 30-36 h; Potency, µM (doses to about 46.1 µM), hits mostly activators; hit rate 2.8% among 210,000; AID 1458; also: nearly all actives have a fitted effect of over 55% in size
#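 HEK293 cells carry an SMN2 […]–luciferase reporter in which exon 7 inclusion puts luciferase in frame. Cells were plated 10-12 h before compound addition, then incubated 30-36 h at 37C. ONE-Glo luminescence was read; sodium butyrate at 4.5 mM final served as control.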
# ELG1 repair inh: inhibitors of ELG1-dependent DNA repair in HEK293T cells. hit rate 2.3% among 330,000. Potency, µM (highest dose often 46.1 µM), actives largely listed as inhibitors. HEK293T ELG1-luciferase reporter, luminescence, 16 h; DNA damage induced by 5-fluorouridine. AID 504467; also: nearly all actives have a fitted effect of over 55% in size
#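 Reporter activity after DNA damage by 5-fluorouridine is monitored. Compound-treated cells incubate 16 hr at 37 °C, then ONE-Glo is added for 30 min before luminescence reading.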
# ELG1 genotoxic: genotoxicity induction in ELG1-luciferase HEK293T cells. HEK293T ELG1-luciferase reporter, luminescence, 16 h. Potency, µM (doses to about 46 µM), hits mostly activators. hit rate 1.3% among 330,000. AID 504466; also: nearly all actives have a fitted effect of over 60% in size
#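 HEK293T cells expressing luciferase-tagged ELG1 were treated with compound or DMSO for 16 hr at 37°C. Luciferase activity was then read after 30 min with ONE-Glo at room temperature; rising signal flags genetic stress.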
# FLuc counter: inhibits or activates purified firefly luciferase, miR-21 counter-screen; hit rate 6.9% among 360,000; Potency, µM (top dose mostly 57.5 µM), most hits filed as inhibitors; purified FLuc, Km substrates, luminescence inhibition; also: nearly all actives have a fitted effect of over 55% in size
# Target sequence (P08659 whole entry, looked up): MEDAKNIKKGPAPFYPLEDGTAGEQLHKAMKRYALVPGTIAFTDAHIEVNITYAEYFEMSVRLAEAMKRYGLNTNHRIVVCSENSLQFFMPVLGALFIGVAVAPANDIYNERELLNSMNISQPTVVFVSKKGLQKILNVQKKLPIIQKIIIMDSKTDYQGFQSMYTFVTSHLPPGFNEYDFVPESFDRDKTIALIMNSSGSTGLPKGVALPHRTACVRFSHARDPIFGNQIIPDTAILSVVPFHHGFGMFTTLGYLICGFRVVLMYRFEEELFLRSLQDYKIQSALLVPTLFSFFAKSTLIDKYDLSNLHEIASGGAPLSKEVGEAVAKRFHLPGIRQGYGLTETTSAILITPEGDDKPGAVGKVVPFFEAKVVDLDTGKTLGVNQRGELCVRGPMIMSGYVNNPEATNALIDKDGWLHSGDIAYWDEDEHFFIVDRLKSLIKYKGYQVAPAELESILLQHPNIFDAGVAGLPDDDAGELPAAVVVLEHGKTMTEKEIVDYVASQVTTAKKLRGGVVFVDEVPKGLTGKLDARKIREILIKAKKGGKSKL
#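 Biochemical qHTS of compounds, final roughly 60 µM downward over six points, against 10 nM purified firefly luciferase using Km concentrations of substrates (10 uM D-luciferin, 10 uM ATP) in Tris acetate pH 7.5 buffer; luminescence output.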
# NPC1 promoter act: activates the NPC1 promoter; Huh7 NPC1 promoter luciferase reporter, 24 h; Potency, µM (titrated, usually from 9.22 µM), actives largely listed as activators; hit rate 2.4% among 320,000; also: nearly all actives have a fitted effect of over 60% in size
#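 NPC1 promoter–luciferase Huh7 cells; 24 h compound; luminescence.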
# Rab9 promoter act: activators of Rab9 promoter. AID 485297. hit rate 2.8% among 320,000. Huh7 Rab9 promoter-luciferase reporter, luminescence, 24 h. Potency, µM (series often up to 9.22 µM), actives largely listed as activators; also: nearly all actives have a fitted effect of over 60% in size
#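 Luminescence from Amplite-detected luciferase (10 minutes, ambient) reports Rab9 promoter activation. Before that, stable Rab9-luciferase Huh7 cells (1500/well, reduced-serum OP-MEM I plus 10% FBS) were exposed to compound for 24 hours at 37C.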
# Numbers stand for hits; i = inactive; ? = inconclusive; nt = no result shown; [ ] = another dose, or the depositor's remark. Calls follow the shape of the dose curve; as a rule, active = well fitted curve in the direction sought with a large enough effect; inconclusive = small, poorly fitted or top-dose-only effect, or another doubt; inactive = no such curve, though single readings can be large; an effect the other way counts as inactive or inconclusive.
SMILES,SMN2 splice enh,ELG1 repair inh,ELG1 genotoxic,FLuc counter,NPC1 promoter act,Rab9 promoter act
O=C(Nc1cccnc1)c1ccccc1Oc1ccccc1,i,i,i,i[2.3 µM],i,i
Cc1cc(=O)oc2c(C)c(OC(C)C(=O)NCC(O)c3ccccc3)ccc12 (centres undefined),nt,i,i,i,i,i
O=C(O)Cc1sc(Nc2ccc(Cl)cc2)nc1-c1cccs1,14µM,?,?,13µM,?,3.5µM
COC(=O)c1cc2occc2n1CC(=O)Nc1ccc(N(C)C)cc1,i,nt,nt,i,nt,nt
CCOC(=O)N1CCN(C(=O)c2ccc3c(c2)sc2nc(-c4ccccc4)cn23)CC1,i,?,i,21µM,3.5µM,3.2µM
Brc1ccc(N=Nc2ccc3ccccc3n2)cc1,nt,?,?,0.021µM,?,?
COc1ccccc1CC(=O)Nc1cc(OC)c(NC(=O)c2ccccc2)cc1OC,nt,16µM,i,i,i,i
COc1ccc(OC)c(NC(=O)c2c(NCc3ccc(OC)c(OC)c3)sc3c2CCC(C)C3)c1 (centres undefined),nt,nt,nt,i,nt,nt
COc1cc(C(C(=O)NC2CCCCC2)N(Cc2cccs2)C(=O)Cc2c[nH]c3ccccc23)cc(OC)c1OC (centres undefined),i,15µM,i,i,i,i
O=C(Nc1ccc2[nH]ccc2c1)c1cccs1,nt,?,?,9.5µM,1.6µM,2µM
CCCCCCCC/C=C\CCCCCCCC(=O)OC[C@@H](O)COP(=O)(O)O,i,nt,nt,nt,nt,nt
CCc1ccccc1NC(=O)c1nnn(-c2ccc(F)cc2)c1C,i,nt,nt,12µM,nt,nt
O=C(CSc1ccccc1C(=O)N1CCN(c2ccccc2)CC1)N1CCCC1,nt,i,i,i,i,i
CCCC(=O)Nc1ccc2oc(-c3ccc(OC)c(Br)c3)nc2c1,i,?,?,?,?,6.3µM
O=C(Nc1ccc(NC(=O)C2CC2)cc1)c1ccco1,nt,?,13µM,19µM,3.2µM,1.8µM
O=C(CSc1ccc(F)cc1)Nc1ccc(C2SCCS2)cc1,nt,?,?,10.7µM,?,?
CCOC(=O)c1cccc(NC(=O)c2cc3ccccc3o2)c1,nt,?,i,5.36µM,?,1.26µM
c1ccc(Nc2nc(-c3cccs3)cs2)nc1,3.2µM,?,?,0.76µM,?,?
CCCC(=O)Nc1nnc(SCc2cc(=O)c3cc(C)ccc3[nH]2)s1,nt,nt,nt,i,nt,nt
Nc1nc2ccccc2n1/N=C/c1ccc([N+](=O)[O-])s1,i,?,i,i,i,i
Cc1ccc2c(COC(=O)c3cnc(C)cn3)cc(=O)oc2c1,i,i,i,?,i,i
CCc1ccc(-c2cc(C)no2)cc1S(=O)(=O)N1CCCN(Cc2ccc(F)cc2)C1,nt,i,i,i,i,i
COc1ccc(C(=O)O/N=C(\C)c2ccccc2)cc1,i,i,i,0.675µM,i,i
Cc1cc(NS(=O)(=O)c2ccc(NC(=O)/C=C/c3ccc(Br)cc3)cc2)no1,nt,i,i,19µM,i,i
CC1Oc2ccccc2N(CC(=O)NC2CC2)C1=O (centres undefined),nt,i,i,i,i,i
SMILES,SMN2 splice enh,ELG1 repair inh,ELG1 genotoxic,FLuc counter,NPC1 promoter act,Rab9 promoter act
N#CC(=C(\N)Sc1ccccc1N)/C(C#N)=C(/N)Sc1ccccc1N,i,nt,nt,nt,i,i
Cc1ccc(/C=N/NC(=O)c2cc(-c3cccnc3)nc3ccccc23)cc1,i,i,?,i,i,i
COc1ccc(-c2nc(CS(=O)(=O)CC(=O)NCc3ccccc3OC)c(C)o2)cc1,nt,i,i,i,i,i
CCOC(=O)c1cc(-c2ccc(OC)cc2)n(CCC(=O)NCc2ccccc2OC)c1C,nt,nt,nt,i,nt,nt
Cc1ccc(NC(=O)C2CCCN(S(=O)(=O)c3cccs3)C2)c(C)c1 (centres undefined),nt,nt,nt,i,nt,nt
COC(=O)c1ccc(N2NC(=O)/C(=C/c3ccc(OC)c(OC)c3)C2=O)cc1,nt,i,i,?,i,i
Cc1nn2cc(-c3ccc(N)cc3)nc2s1,12.6µM,?,?,10.7µM,1µM,1µM
Cc1ccn2cc(C(=O)Nc3cccc(C(=O)NC4CC4)c3)nc2c1,nt,?,i,1.3µM,?,?
C/C(=N\OCC(=O)Nc1ccccc1C(=O)O)c1cccs1,nt,i,i,21µM,i,i
N#Cc1ccc(-c2nc3ccccc3nc2-c2ccccc2)cc1C#N,i,16.4µM,i,i,i,i
CCOC(=O)Cn1c(=O)n(CC2CCCO2)c2nc(-c3ccc(CC)cc3)nc(C(N)=O)c21 (centres undefined),nt,nt,nt,i,nt,nt
CC(=O)Oc1oc(-c2ccccc2)nc1C=Nc1ccc(N(C)C)cc1,nt,i,i,i,i,i
O=C(CCl)Nc1cccc2ncccc12,i,26µM,i,i,i,i
